DT40 TDP1 CPT – DT40-hTDP1 cell growth loss with CPT; chicken DT40 Tdp1-/-;hTDP1 cells + 20 nM CPT, ATP luminescence, 48 h; Potency, µM (doses to about 46.2 µM), usual class: inhibitors; 420,000 compounds, 12% hits; AID 686979; note: nearly all actives have a fitted effect of over 55% in size
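Chicken DT40 Tdp1-/- cells stably complemented with human TDP1 were seeded at 400 cells/well in medium containing 20 nM camptothecin, exposed to pin-transferred compounds, and grown at 37 °C for at least 48 hr. Viability was read as ATP luminescence.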
CtBP-E1A inh – inhibitors of CtBP/E1A interaction; AlphaScreen GST-E1A/His-CtBP binding, 1536-well; stronger effect = lower value; 340,000 compounds, 0.49% hits; activity change, % (test concentration not listed); AID 651724; in the data active = activity change below about -65%; inconclusive = mostly about -30% to -63%
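Protein mix (5X: 125 nM each GST-E1A, His-CtBP) was incubated with pinned compound 2 h at 37 deg C in dark, in 50 mM Tris pH 8.0 buffer with 300 mM NaCl. Glutathione donor and nickel acceptor beads followed; AlphaScreen signal read after 1 h.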
IL-1B inflam inh – blocks inflammasome-driven IL-1 beta release; THP-1 LPS/ATP IL-1B secretion, AlphaLISA, 16 h; stronger effect = lower value; activity change, % at 57.5 µM; 360,000 compounds, 4.7% hits; in the data active = activity change below about -50%; inconclusive = mostly about -30% to -49%
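Secreted IL-1B measured by AlphaLISA bead assay after 16 h compound exposure of THP-1 cells; compounds (final up to 57.5 uM) added 1 h before LPS (250 ng/mL) and ATP (1.25 mM) stimulation; lower signal means less secretion.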
TDP1 inh – inhibitors of human tyrosyl-DNA phosphodiesterase TDP1. Potency, µM (doses to about 130 µM), hits mostly inhibitors. recombinant TDP1, AlphaScreen DNA substrate cleavage. AID 485290. Q9NUW8. 350,000 compounds, 0.28% hits; note: nearly all actives have a fitted effect of over 40% in size
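Tdp1 1 nM final; 15 min RT w/ cpd; substrate 15 nM, 5 min; beads 10 ug/ml, 10 min; AlphaScreen read. Neg ctrl: no enzyme.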
Six1-Eya2 blk – inhibitors of human Six1/Eya2 interaction. activity change, % (concentration not given with the values). 360,000 compounds, 0.56% hits. Q15475+O00167. AlphaScreen GST-Six1/His-Eya2 binding, biochemical; stronger effect = lower value; in the data active = activity change below about -65%; inconclusive = mostly about -30% to -63%
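AlphaScreen with GST-Six1 and His-Eya2 (5X mix: 250 nM and 500 nM), glutathione donor and nickel acceptor beads; buffer 50 mM Tris pH 8.0, 300 mM NaCl, 1 mM TCEP; 1 h at 37 C in the dark.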
DT40 TDP1 no CPT – qHTS for Inhibitors of human tyrosyl-DNA phosphodiesterase 1 (TDP1): qHTS in cells in absence of CPT; DT40 Tdp1-/- hTDP1 cells, no CPT, ATP luminescence, 48 h; Potency, µM (series often up to 46.2 µM), hits mostly inhibitors; 420,000 compounds, 15% hits; note: nearly all actives have a fitted effect of over 55% in size
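Luminescent ATP content (CellTiter-Glo) served as the growth readout. Knockout chicken DT40 cells expressing human TDP1 were exposed to compounds without camptothecin for a minimum 48 hr at 37 °C.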
Hits are given with their value; ! = not active in a repeat. Shown are actives, neighbours in structure and some others; about 18% of the full set was active somewhere. Unless noted, calls come from the whole dose curve; as a rule, active = well fitted curve in the direction sought with a large enough effect; inconclusive = small, poorly fitted or top-dose-only effect, or another doubt; inactive = no such curve, though single readings can be large; an effect the other way counts as inactive or inconclusive.

For Cc1ccc(CNC(=O)c2c(-c3ccccc3Cl)noc2C)o1 the results were DT40 TDP1 CPT inconclusive, TDP1 inh inactive and DT40 TDP1 no CPT inconclusive.
Screening COc1ccc(C(NC(=O)CNC(C)=O)C(=O)Nc2ccc(C(C)C)cc2)cc1 (configuration not stated) returned DT40 TDP1 CPT inactive, CtBP-E1A inh inactive, IL-1B inflam inh inactive, TDP1 inh inactive, Six1-Eya2 blk inactive and DT40 TDP1 no CPT inactive.
Screening CCOC(=O)c1oc2ccc(OC)cc2c1NC(=O)CN1CCN(C)CC1 returned DT40 TDP1 CPT inactive, CtBP-E1A inh inactive, IL-1B inflam inh inactive, TDP1 inh inactive, Six1-Eya2 blk inactive and DT40 TDP1 no CPT inactive.
C=CCNc1nc(NCC)nc(N2CCOCC2)n1 was read as DT40 TDP1 CPT inactive, CtBP-E1A inh inactive, IL-1B inflam inh inactive, TDP1 inh inactive, Six1-Eya2 blk inactive and DT40 TDP1 no CPT inactive.
For O=C(c1cccc(Cl)c1Cl)N(Cc1ccco1)Cc1cccs1 the results were DT40 TDP1 CPT inconclusive, TDP1 inh inactive and DT40 TDP1 no CPT 11.2µM.
CN1CCC(NC(=O)c2cc(-c3cccc(Br)c3)nc3ccccc23)CC1 was read as DT40 TDP1 CPT inconclusive, CtBP-E1A inh inactive, IL-1B inflam inh -79, TDP1 inh inactive, Six1-Eya2 blk inactive and DT40 TDP1 no CPT inconclusive.
CS(=O)(=O)c1nc(S(=O)(=O)c2ccc(Cl)cc2)c(NCCCn2ccnc2)s1 was read as DT40 TDP1 CPT inactive, CtBP-E1A inh inactive, IL-1B inflam inh -56, TDP1 inh inactive, Six1-Eya2 blk inactive and DT40 TDP1 no CPT inactive.
Screening O=C(Nc1ccccc1C(=O)O)c1ccc(NC(=O)C2CCCO2)cc1 (configuration not stated) returned DT40 TDP1 CPT inactive, CtBP-E1A inh inactive, IL-1B inflam inh inactive, TDP1 inh inactive, Six1-Eya2 blk inactive and DT40 TDP1 no CPT inactive.
COc1cc(C(=O)NC(c2ccccc2)c2ccccc2)cc(OC)c1C was read as DT40 TDP1 CPT inactive, CtBP-E1A inh inactive, IL-1B inflam inh inactive, TDP1 inh inactive, Six1-Eya2 blk inactive and DT40 TDP1 no CPT inconclusive.
Screening O=C(N/N=C\c1ccc(Cl)cc1)C1=NOC2COC3(CCN(c4ccc([N+](=O)[O-])cc4)CC3)OCC12 (configuration not stated) returned DT40 TDP1 CPT 10.3µM, CtBP-E1A inh inactive, IL-1B inflam inh inactive, TDP1 inh inactive, Six1-Eya2 blk inactive and DT40 TDP1 no CPT 6.51µM.
Screening CCOC(=O)N1CCC(NC(=O)c2ccc3c(c2)N(Cc2ccc(Cl)cc2)C(=O)c2ccccc2S3=O)CC1 (configuration not stated) returned DT40 TDP1 CPT inconclusive, TDP1 inh inactive and DT40 TDP1 no CPT 23.1µM.
For O=C(COC(=O)c1cn(-c2ccccc2)nc1-c1cccs1)NC1CC1 the results were DT40 TDP1 CPT inactive, CtBP-E1A inh inactive, IL-1B inflam inh inactive, TDP1 inh inactive, Six1-Eya2 blk inactive and DT40 TDP1 no CPT inconclusive.
Screening COC(=O)[C@@H](CC(C)C)N(Cc1ccccc1)S(=O)(=O)N(Cc1ccccc1)[C@@H](CC(C)C)C(=O)OC returned DT40 TDP1 CPT 20.6µM, CtBP-E1A inh inactive, IL-1B inflam inh inactive, TDP1 inh inactive, Six1-Eya2 blk inactive and DT40 TDP1 no CPT 11.2µM!.
Screening O=C(NC(c1ccccc1)C(Cl)(Cl)Cl)c1ccccc1 (configuration not stated) returned DT40 TDP1 CPT 20.6µM, CtBP-E1A inh inactive, IL-1B inflam inh inactive, TDP1 inh inactive, Six1-Eya2 blk inactive and DT40 TDP1 no CPT 20.6µM.
`c1ccc2nc(C3=NCCN3)ccc2c1` gave DT40 TDP1 CPT inactive, TDP1 inh inactive and DT40 TDP1 no CPT inactive.
For COc1ccccc1/C=C/C1(C(=O)NC2CCCC2)CC(=O)N1c1ccc(F)cc1 (configuration not stated) the results were DT40 TDP1 CPT 18µM, CtBP-E1A inh inactive, IL-1B inflam inh -89, TDP1 inh inactive, Six1-Eya2 blk inactive and DT40 TDP1 no CPT inconclusive.
Cc1ccc([N+](=O)[O-])c2c1C(N1CCCC1)C(C)(C)O2 (configuration not stated) was read as DT40 TDP1 CPT inconclusive, IL-1B inflam inh inactive, TDP1 inh inactive, Six1-Eya2 blk inactive and DT40 TDP1 no CPT inconclusive.
Screening OCCN1CCSC1=S returned DT40 TDP1 CPT inactive, CtBP-E1A inh inactive, IL-1B inflam inh inactive, Six1-Eya2 blk inactive and DT40 TDP1 no CPT inactive.

Assay outcomes (PubChem BioAssay)
